Here are results for 31 compounds from ChEMBL document CHEMBL1961873, “Compounds: GSK PKIS; Assays: Nanosyn kinase panel” (2012).

Several values for one entry are separate records, joined by “and”; a condition that tells them apart may be missing. Equal entries are not always repeated.

In the assay the test system is Platelet-derived growth factor receptor alpha (Homo sapiens), P16234 [T674I]. Particulars: at 0.1 µM.
Chain of Platelet-derived growth factor receptor alpha (Homo sapiens), P16234 [T674I] (P16234 whole entry T674I): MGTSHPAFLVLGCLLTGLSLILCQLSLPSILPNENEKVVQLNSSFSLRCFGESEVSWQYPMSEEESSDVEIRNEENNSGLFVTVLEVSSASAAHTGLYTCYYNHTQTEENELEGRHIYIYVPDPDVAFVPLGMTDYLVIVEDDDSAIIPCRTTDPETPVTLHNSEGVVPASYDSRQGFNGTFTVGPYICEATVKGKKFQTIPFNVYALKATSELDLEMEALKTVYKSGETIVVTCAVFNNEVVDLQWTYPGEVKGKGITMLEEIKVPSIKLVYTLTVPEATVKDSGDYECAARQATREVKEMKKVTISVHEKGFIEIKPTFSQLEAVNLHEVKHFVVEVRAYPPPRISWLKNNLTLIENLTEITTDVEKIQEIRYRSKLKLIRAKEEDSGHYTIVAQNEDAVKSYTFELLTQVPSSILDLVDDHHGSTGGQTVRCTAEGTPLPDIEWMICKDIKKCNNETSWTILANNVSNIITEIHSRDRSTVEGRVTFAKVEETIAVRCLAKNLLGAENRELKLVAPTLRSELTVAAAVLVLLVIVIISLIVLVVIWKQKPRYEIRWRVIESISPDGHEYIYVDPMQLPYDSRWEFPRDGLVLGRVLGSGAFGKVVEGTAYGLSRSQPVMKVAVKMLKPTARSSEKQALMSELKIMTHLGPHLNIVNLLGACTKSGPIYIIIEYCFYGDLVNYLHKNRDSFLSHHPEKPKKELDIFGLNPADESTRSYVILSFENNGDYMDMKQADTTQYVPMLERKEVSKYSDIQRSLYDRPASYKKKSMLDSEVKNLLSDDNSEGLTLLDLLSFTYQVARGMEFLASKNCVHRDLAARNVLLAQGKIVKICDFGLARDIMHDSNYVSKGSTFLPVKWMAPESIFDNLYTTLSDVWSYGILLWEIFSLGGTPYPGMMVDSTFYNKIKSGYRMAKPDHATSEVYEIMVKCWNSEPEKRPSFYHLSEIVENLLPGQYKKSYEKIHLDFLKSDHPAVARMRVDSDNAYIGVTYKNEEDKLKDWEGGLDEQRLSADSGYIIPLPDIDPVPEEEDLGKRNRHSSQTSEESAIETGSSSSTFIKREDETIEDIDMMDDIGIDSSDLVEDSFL
As for `COc1ccc(Nc2ncc(-c3ccccc3)o2)cc1OC`, the inhibition was found to be 42.2%.
To `CCS(=O)(=O)c1ccc(OC)c(Nc2ncc(-c3cccc(C(C)=O)c3)o2)c1` belongs 7.08%; to `CS(=O)(=O)Nc1ccc(-c2ccc3c(NC(=O)C4CC4)n[nH]c3c2)cc1`, 4.77%; to `CS(=O)(=O)CCNCc1ccoc1-c1ccc2ncnc(Nc3ccc(OCc4ccccc4)cc3)c2c1`, 4.43%.
To `NS(=O)(=O)c1ccc(N/N=C2\C(=O)Nc3ccc(C(=O)NCc4ccncc4)cc32)cc1` belongs 3.72%.
To `CN1CCC(C(=O)Nc2n[nH]c3nc(-c4ccc(O)cc4)c(Br)cc23)CC1` belongs 5.57% and 1.83%.
Regarding `CN1CCN(Cc2ccc(-c3cc4ncnc(Nc5ccc(OCc6cccc(F)c6)c(Cl)c5)c4s3)o2)CC1`, the inhibition was 4.32% and 7.13%.
To `COc1cc2c(cc1Nc1nc(Nc3cccc(F)c3C(N)=O)c3cc[nH]c3n1)N(C(=O)CN1CCN(C(C)C)CC1)CC2` belongs 2.01%; to `COc1cccc(-n2ncc3c(N/N=C/c4ccc(C(=O)NCCN(C)C)cc4)ncnc32)c1`, 20.5%; to `CN(c1ccc(NC(=O)NCCN2CCOCC2)cc1)c1ccnc(Nc2ccc(CS(C)(=O)=O)cc2)n1`, 63.9%.
To `Cc1nnc(-c2cccc(-c3ccc(C(=O)NCC4CC4)cc3)c2)o1` belongs 6.98%; to `Cc1cc(O)cc(C)c1/C=C/c1cncc(C(N)=O)c1`, 4.15%.
To `FC(F)(F)CNc1nccc(-c2cnn3ncccc23)n1` belongs 1.52%.
Consider `NC(=O)c1ccc2c(-c3ccnc(NCCCO)n3)c(-c3ccc(F)cc3)nn2c1`, for which the inhibition amounted to 6.06%.
For the compound `COc1ccc2ncn(-c3cc(O[C@H](C)c4ccccc4C(F)(F)F)c(C(N)=O)s3)c2c1`, the inhibition came out at 0.36%.
In turn, `COc1cc(Nc2ncc(-c3ccccc3)o2)cc(OC)c1` yielded an inhibition of 19.5%.
In the case of `Fc1ccc(Nc2nccc(-c3c(-c4ccc(C(F)(F)F)cc4)nn4ncccc34)n2)cc1F`, the inhibition is 4.35%.
To `COc1cc(N2CCN(C(C)C)CC2)ccc1Nc1nc(Nc2cccc(F)c2C(=O)O)c2cc[nH]c2n1` belongs 7.14%; to `CC1(C)CC(n2cnc(-c3ccc(F)cc3)c2-c2ccnc(N)n2)CC(C)(C)N1`, 2.4%.
To `COc1cccc(Nc2nccc(-c3cnn4ncccc34)n2)c1` belongs 12.6%; to `COc1ccc(-c2nn3ncccc3c2-c2ccnc(Nc3ccc(F)c(F)c3)n2)cc1`, 10.3%; to `CNC(=O)c1cncc(/C=C/c2ccccc2C)c1`, 4.91%.
To `Cn1c(-c2nonc2N)nc2cnccc21` belongs 4.72%; to `Nc1ncnc2occ(-c3ccc(NC(=O)Nc4cc(C(F)(F)F)ccc4F)cc3)c12`, 75.6% and 72.8%; to `CCOc1ccc2c(-c3ccnc(Nc4cc(OC)cc(C(F)(F)F)c4)n3)cnn2n1`, 2.28%.
Compound `O=C1Nc2ccccc2/C1=C1\CCc2cc(O)ccc21` returned an inhibition of 45.7%.
To `O=C(O[C@H]1CN[C@H](C#Cc2cc3ncnc(Nc4ccc5c(ccn5Cc5cc(F)ccc5F)c4)c3s2)C1)N1CCOCC1` belongs 5.88%; to `CS(=O)(=O)CCNCc1ccc(-c2ccc3ncnc(Nc4ccc(OCc5cccc(C(F)(F)F)c5)cc4)c3c2)o1`, 5.53%.
To `N#Cc1cccc(Nc2ncc(-c3ccccc3)o2)c1` belongs 6.26%; to `N#Cc1ccc2c(-c3ccnc(NC4CC4)n3)c(-c3ccc(F)cc3)nn2c1`, 6.42%.
Compound `CNC(=O)c1sc(-n2cnc3cc(OC)c(OC)cc32)cc1OCc1ccccc1C(F)(F)F` displayed an inhibition of 4.17%.
